# Compounds with a hit are over-represented: about 5.7% of the library has one in this group of screens.
# RORg inh = qHTS for inhibitors of ROR gamma transcriptional activity | Nuclear receptor ROR-gamma (Mus musculus), P51450 | actives 5.4% (n = 310,000) | AID 2551, 2010 | Drosophila S2 Gal4-RORgamma UAS-luciferase reporter, 20 h | Potency, µM (titrated, usually from 53.6 µM), inactives show at the top dose activity change, negative = inhibition, actives largely listed as inhibitors; note: nearly all actives have a fitted effect of over 60% in size
#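 ROR gamma transcriptional activity was tracked as Gal4-UAS luciferase output in stably transfected Drosophila Schneider cells, with compound added 1 hr before 700 uM copper sulfate induction and a 20 hr ambient-temperature incubation.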
# Gal4-VP16 FLuc = VP16 counterscreen qHTS for inhibitors of ROR gamma transcriptional activity; Drosophila S2 Gal4-VP16 UAS-luciferase, luminescence, 20 h; Potency, µM (series often up to 53.6 µM), inactives show at the highest dose activity, negative = inhibition, most hits filed as inhibitors; actives 3.5% (n = 310,000); AID 2546, 2010;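 note: Gal4-VP16 expression switched on by copper sulfate through the metallothionein promoter; nearly all actives have a fitted effect of over 50% in size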
# NPSR antag = qHTS Assay for Antagonists of the Neuropeptide S Receptor: cAMP Signal Transduction; CHO-NPSR cells, cAMP TR-FRET, antagonist mode; Q6W5P4; actives 1% (n = 220,000); Potency, µM (doses to about 38.3 µM), for inactives: at the highest dose activity change, negative = inhibition, actives largely listed as inhibitors; note: nearly all actives have a fitted effect of over 50% in size
# B2AR arrestin = qHTS assay of beta-arrestin-biased ligands of beta2-adrenergic receptor; Beta-2 adrenergic receptor (Homo sapiens), P07550; beta-arrestin recruitment to beta2AR, cell-based reporter; AID 492947, 2010; actives 0.02% (n = 330,000); Potency, µM (titrated, usually from 46.1 µM), inactives show at the top dose activation, usual class: activators;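 note: 0% = DMSO controls and full agonism = EC100 isoproterenol or metaproterenol; nearly all actives have a fitted effect of over 65% in size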
# Target sequence (P07550 whole entry, looked up): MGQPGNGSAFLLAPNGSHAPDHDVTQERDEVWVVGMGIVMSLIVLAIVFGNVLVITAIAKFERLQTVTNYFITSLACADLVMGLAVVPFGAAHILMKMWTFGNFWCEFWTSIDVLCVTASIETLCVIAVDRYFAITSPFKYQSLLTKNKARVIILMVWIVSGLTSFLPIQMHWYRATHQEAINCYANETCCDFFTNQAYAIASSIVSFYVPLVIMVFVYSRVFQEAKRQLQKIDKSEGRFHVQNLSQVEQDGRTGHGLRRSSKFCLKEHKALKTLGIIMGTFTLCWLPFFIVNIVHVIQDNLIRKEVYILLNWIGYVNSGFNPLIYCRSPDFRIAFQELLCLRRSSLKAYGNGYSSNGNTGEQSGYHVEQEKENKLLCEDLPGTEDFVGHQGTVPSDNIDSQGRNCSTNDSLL
# * marks the source's active call; other numbers are inactive results; u = inconclusive; x = not tested or not shown; [ ] = dose if it differs, or a comment. Calls come from the whole dose curve; as a rule, active = well fitted curve in the direction sought with a large enough effect; inconclusive = small, poorly fitted or top-dose-only effect, or another doubt; inactive = no such curve, though single readings can be large; an effect the other way counts as inactive or inconclusive. Unless noted, % is set by controls: 0 for no effect and ±100 for the full control effect; potency is the fitted concentration of half-maximal effect.
SMILES,RORg inh,Gal4-VP16 FLuc,NPSR antag,B2AR arrestin
COc1ccc(C(=O)N/N=C/c2cccc3cccnc23)cc1,0.562µM*,2.24µM*,-13.8%[46.1 µM],0.1%
CCN(CC(=O)NCc1cccs1)C(=O)/C=C/c1cccc(Cl)c1Cl,x,x,x,-0.2%
Cc1ccc(NC(=S)Nc2cc(-c3ccccc3)[nH]n2)cc1Cl,0.794µM*,2.24µM*,-40.5%,-0.4%
O=C(O)CCSc1nnc(-c2ccc3c(c2)OCO3)o1,2.82µM*,3.98µM*,-2.7%[46.1 µM],-0.2%
COC(=O)C1=C(C)N(c2ccc(Cl)c(Cl)c2)C(=O)C1,4.47µM*,12.6µM*,-10.5%[46.1 µM],0.1%
CCn1c2ccccc2c2cc(/C=N/NC(=O)c3ccccc3)ccc21,8.91µM*,u,-13.3%[46.1 µM],-0.5%
CC(c1ccccc1)c1nnc(NC(=O)c2ccc3c(c2)OCO3)s1 (stereo not drawn),u,0.9%,-10.1%,-0.3%
COc1ccc(CC(=O)OCC(=O)NCc2ccc3c(c2)OCO3)cc1OC,x,x,x,-0.5%
C=CCNC(=S)Nc1cccc(NC(=S)NCC=C)c1,7.94µM*,u,8.9%,0.4%
O=S(c1ccc2ccccc2c1)c1cnns1 (stereo not drawn),11.2µM*,u,10µM*,-1.8%
Cc1nc(SCCC(=O)O)c2cc(-c3ccccc3)sc2n1,0.891µM*,0.501µM*,x,-0.4%
Cc1onc(-c2ccccc2Cl)c1C(=O)Nc1ccc(Br)cc1,-13.6%,-2.9%,x,-0.1%
Cn1c(CN2CCN(c3ccc(Cl)cc3)CC2)nc2ccccc21,6.31µM*,u,-15.8%[46.1 µM],0.3%
C=CCNc1oc(-c2cccc(F)c2)nc1C#N,x,x,x,-0.3%
Cc1ccc(O)c(C=Nc2cc(C)ccc2O)c1,u,20µM*,12.8%,8.2%
CCn1c(=O)n(CC)c2cc(N3CCCC3)c(NC(=O)c3cccc(Cl)c3)cc21,-2.7%,-14.0%,x,-0.4%
Cn1c(=S)[nH]c2scc(-c3cccs3)c2c1=O,0.794µM*,5.01µM*,-59.4%,0.1%
O=C(Cc1ccc(O)cc1)N/N=C/c1cccnc1,-18.1%,3.8%,x,0.2%
Cc1ccc(NC(=S)NC(NC(=O)c2ccco2)C(Cl)(Cl)Cl)cc1 (stereo not drawn),11.2µM*,7.08µM*,-17.5%[46.1 µM],u
Cn1c(COc2ccccc2Br)nc2ccccc21,12.6µM*,u,x,9.1%
COc1ccc(/C=C/c2nc3ccccc3n2C)cc1,2µM*,u,-28.6%,0.0%
O=c1c2cc(N3CCOCC3)ccc2[nH]c(=S)n1CCCN1CCCC1,5.5%,-2.8%,-19.1%[46.1 µM],0.0%
CCN(Cc1nc2cc(Cl)ccc2c(=O)[nH]1)C(=O)c1cccc(OCc2c(C)noc2C)c1,x,x,x,0.4%
O=C(NCc1ccccn1)C1CCN(S(=O)(=O)c2cc(Cl)ccc2Cl)CC1,14.4%,-1.0%,-22.6%,0.0%
O=C(/C=C/c1ccccc1)Nc1scc(-c2ccccc2)c1C(=O)O,-32.6%,u,-30.0%,-0.2%
SMILES,RORg inh,Gal4-VP16 FLuc,NPSR antag,B2AR arrestin
COC(=O)c1c(-c2ccc(C)cc2)csc1NC(=S)NC(=O)c1cc(OC)cc(OC)c1,2.82µM*,8.91µM*,-3.1%,0.8%
CC(=S)/C=C1\Sc2ccccc2N1C,5.01µM*,10µM*,-14.5%[46.1 µM],-0.3%
O=C(O)c1c(C(=O)O)c2ccccc2[nH]c1=O,13.2%,-6.3%,x,x
O=c1c(Cc2c(F)cccc2Cl)c(O)ccn1CCc1ccccn1,-3.6%,-17.1%,1.2%,-0.2%
CCn1c(=S)[nH]c2nc3c(cc2c1=O)CCCC3,1.58µM*,u,u,0.1%
O=C1CCC(C(=O)N2CCSCC2)CN1Cc1cccc(C(F)(F)F)c1 (stereo not drawn),0.5%,-3.5%,x,-0.1%
Cc1noc(C)c1-c1nccc(N2CCNCC2)n1,-11.8%,3.4%,x,x
COc1ccc(C(=O)/C(=C\c2ccco2)N2C=CC=CC2=C(C#N)C#N)cc1,3.98µM*,3.55µM*,-26.2%[46.1 µM],-0.6%
COc1cccc(NC(=S)Nc2ccc(F)cc2)c1,15.8µM*,u,x,-0.2%
COC(=O)c1sccc1NC(=O)Nc1ccc(C)cc1C,u,u,x,-0.9%
CCc1ccc(NC(=O)c2cnn3ccccc23)cc1,12.6µM*,u,u,0.0%
COC(=O)/C=C1\C(=O)N(c2nc3ccc(OC)cc3s2)C(=S)N1c1ccc(F)cc1,u,1.6%[0.365 µM],-5.5%[46.1 µM],0.1%
COc1nc(C)ccc1-c1noc(-c2cccnc2)n1,14.1µM*,-4.1%,x,-0.4%
CC(=O)Oc1ccc(-c2csc(Nc3cccc(C)n3)n2)cc1,3.16µM*,10µM*,x,0.3%
CCNC(=S)NCc1ccc(F)cc1,-23.1%,-5.3%,9.2%,-3.6%
CC1=CC(=O)N(c2ccn(C)n2)C1=O,14.1µM*,12.6µM*,5.5%,5.1%
Cc1c(C(=O)N/N=C/c2ccc(N(C)C)cc2)[nH]c2ccc(Cl)cc12,6.31µM*,u,2.8%,-0.1%
C=CCC(O)[C@H](Cc1cnc2ccccc2c1)[C@H](/C=C/CCCC)c1ccccc1 (stereo partly drawn),0.5%,-1.9%,x,x
Oc1ccc(F)c2cccnc12,2.82µM*,4.47µM*,47.3%,-0.2%
CC(C)(C)N1C(=O)[C@H]2[C@H]3[C@H](O)[C@H](O)C/C(=N/OC[C@@H](O)COCc4ccco4)[C@@H]3CC[C@@H]2C1=O,9.2%[10 µM],4.7%[10 µM],x,x
Cc1ccc(NC(=O)C(Cc2ccccc2)N2C(=O)C3C4CCC(C4)C3C2=O)cc1Cl (stereo not drawn),20.5%,-10.9%,u,-0.1%
Oc1c(C(c2ccccc2)N2CCCCC2)sc2ncnn12 (stereo not drawn),7.94µM*,-2.7%,-13.2%[46.1 µM],-0.6%
COCCn1c(=O)c(-c2ccccc2)nc2cnc(Oc3ccccc3)nc21,14.0%,8.4%,x,x
Cc1ccc2nc(-c3ccc(NC(=O)CSCC(=O)O)cc3)sc2c1,11.2µM*,-25.6%,2.0%,0.5%
CCCNC(C)C(=O)Nc1ccccc1C (stereo not drawn),32.2%,0.6%,-4.2%[46.1 µM],3.16µM*
CC(C)CCC1=NN(C(=O)c2ccco2)C(O)(C(F)(F)F)C1 (stereo not drawn),23.1%,0.1%,7.4%,3.1%
CCC(C)NC(=S)Nc1ccccc1OC (stereo not drawn),4.8%,-1.2%,12.5%,-1.6%
Cc1ccc(NC(=O)NC2CCCCCCC2)c(C)c1,-6.2%,-22.1%,x,-1.0%
CCN(C(=S)Nc1ccc(Oc2ccccc2)cc1)c1ccccc1,12.6µM*,17.8µM*,-2.3%[46.1 µM],-0.8%
